# Hits are enriched below; roughly 3.3% of the tested compounds scored in any of these assays.
# LmPK inhibitor – inhibitors of Leishmania mexicana pyruvate kinase; Q27686; purified LmPK, Kinase-Glo ATP luminescence, 1 h; Potency, µM (top dose mostly 57.5 µM), without a hit: at the highest dose activity change, negative = inhibition, hits mostly inhibitors; 290,000 tested, 0.37% active; note: % is set by controls: 0 for no effect and ±100 for the full control effect
# Target sequence (Q27686 whole entry, looked up): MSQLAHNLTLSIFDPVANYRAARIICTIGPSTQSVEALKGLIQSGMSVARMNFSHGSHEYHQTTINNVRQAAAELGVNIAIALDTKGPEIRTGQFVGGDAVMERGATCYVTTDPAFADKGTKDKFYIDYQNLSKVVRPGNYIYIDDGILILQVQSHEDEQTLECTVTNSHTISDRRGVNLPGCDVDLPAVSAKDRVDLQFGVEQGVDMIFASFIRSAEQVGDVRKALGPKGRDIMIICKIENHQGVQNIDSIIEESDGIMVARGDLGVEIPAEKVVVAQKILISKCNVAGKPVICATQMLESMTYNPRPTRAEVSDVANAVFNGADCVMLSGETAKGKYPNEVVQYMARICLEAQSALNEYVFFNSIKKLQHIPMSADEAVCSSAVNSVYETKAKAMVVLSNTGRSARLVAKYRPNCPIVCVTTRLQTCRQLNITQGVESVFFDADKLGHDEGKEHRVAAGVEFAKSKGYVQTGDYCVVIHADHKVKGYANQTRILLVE
#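 qHTS format; LmPK 0.1 nM; substrates PEP 0.5 mM and ADP 0.1 mM. One-hour room-temperature incubation, then coupled luciferase luminescence; 0.5 nM enzyme wells mark activation.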
# SARS PLP yeast – blocks SARS-CoV papain-like protease in a yeast assay; Potency, µM (top dose mostly 32.9 µM), inactives show at the top dose activity, positive = growth rescue, hits mostly activators; S. cerevisiae expressing SARS-CoV PLpro, growth rescue; AID 485353; 330,000 tested, 0.19% active; calls by dose curve; note: 0% is about no effect; nearly all actives have a fitted effect of over 55% in size
# Sm TGR block – inhibitors of Schistosoma mansoni thioredoxin glutathione reductase | Q962Y6 | AID 485364 | 360,000 tested, 3% active | purified TGR, DTNB reduction, TNB absorbance 405 nm | Potency, µM (top dose mostly 114 µM), for the others: at the highest dose activity change, negative = inhibition, hits mostly inhibitors; note: % is set by controls: 0 for no effect and ±100 for the full control effect; nearly all actives have a fitted effect of over 60% in size
#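 First, TGR (20 nM dispensed) and NADPH were mixed with compound. Second, a 15 min room-temperature incubation followed. Third, further NADPH and then DTNB were added to start the reaction. Finally, TNB absorbance was monitored kinetically.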
# RE007 growth inh – less growth of the S. pombe RE007 Vpr strain; S. pombe RE007 Vpr strain, BacTiter-Glo ATP luminescence, 24 h; Potency, µM (titrated, usually from 92.2 µM), inactives show top-dose activity change, negative = less growth, actives largely listed as inhibitors; 360,000 tested, 0.21% active; AID 651644; active = well fitted falling curve with a large enough effect; inconclusive = small, poorly fitted or top-dose-only effect; inactive = no such curve, though single readings can be large or run the other way; note: % is set by controls: 0 for no effect and ±100 for the full control effect; nearly all actives have a fitted effect of over 50% in size
#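 Fission yeast RE007 carrying one integrated HIV-1 vpr copy, seeded at OD 0.01 in PMG+AL medium with 23 nL pinned compound. Grown 24 h at 30 degrees; viability read by BacTiter-Glo luminescence after 5 min.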
# NS1 inh – influenza NS1 inhibition; 270,000 tested, 0.4% active; AID 2326; Potency, µM (highest dose often 46.1 µM), for the others: top-dose activity, positive = more growth; calls by dose curve; note: actives are rising curves; nearly all actives have a fitted effect of over 50% in size
#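 Growth recovery, yeast-based: influenza A NS1 expressed in S. cerevisiae causes slow growth, and suppressors are detected by OD600. The parent strain without NS1 is used as positive control.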
# TbPYK inhibitor – T. brucei pyruvate kinase inhibition; Potency, µM (titrated, usually from 76.8 µM), for the others: at the top dose activity, negative = inhibition, usual class: inhibitors; Q57TT1; AID 624173; TbPYK enzyme, Kinase-Glo Plus ATP luminescence, 45 min; 410,000 tested, 0.12% active; note: % is set by controls: 0 for no effect and ±100 for the full control effect; nearly all actives have a fitted effect of over 50% in size
#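 TbPYK + substrate in 50 mM TEA pH 7.2, 100 mM KCl, 10 mM MgCl2, 0.05% BSA, 0.01% Tween-20; cpd pinned; ADP 130 uM final; 45 min RT; Kinase-Glo Plus 10 min; luminescence endpoint.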
# * hit, by the source's call; ? = inconclusive; . = no result given; [ ] = dose if it differs, or a comment. Unless noted, calls come from the whole dose curve; as a rule, active = well fitted curve in the direction sought with a large enough effect; inconclusive = small, poorly fitted or top-dose-only effect, or another doubt; inactive = no such curve, though single readings can be large; an effect the other way counts as inactive or inconclusive. Potency is the fitted concentration of half-maximal effect.
SMILES,LmPK inhibitor,SARS PLP yeast,Sm TGR block,RE007 growth inh,NS1 inh,TbPYK inhibitor
CCCCCCCC1=Cc2ccccc2C(C(C(C)=O)C(=O)OC)N1C(=O)OC (stereo unspecified),-0.7%[11.5 µM],.,.,.,.,.
Cc1cc(C(=O)NCCC2=CCCCC2)c(C)o1,-2.0%,-4.5%,22.4µM*,3.7%,-33.0%,-8.4%
COc1ccc(NC(=O)c2nc3ccccc3s2)cc1,15.8µM*,-14.6%,6.7%,-29.6%,-14.7%,-12.0%
O=C1NC(=S)N(C2CC2)C(=O)/C1=C/c1ccc2c(c1)CCN2CCCCl,-24.0%,-18.9%,?,-10.7%,-4.5%,?
O=C(CSc1nccn1Cc1ccccc1)Nc1ccc2c(c1)OCO2,.,.,4.0%,.,.,4.3%
CCOc1ccccc1NS(=O)(=O)c1cccs1,1.9%,1.2%,5.6%,-11.8%,-4.8%,4.3%
COc1ccc(C(=O)N/N=C/c2c[nH]c3ccccc23)cc1,1.7%,2.0%,-1.3%,-16.8%,1.7%,-7.9%
CC(=O)Nc1nc2n(n1)C(c1ccc(Cl)cc1)C=C(C)N2 (stereo unspecified),4.2%,4.1%,14.1µM*,-4.1%,4.4%,-10.7%
CN(c1ccccc1C(=O)NCc1ccco1)S(C)(=O)=O,2.4%,0.3%,39.8µM*,0.6%,9.4%,-1.2%
Cc1ccccc1-c1nc(CS(=O)CC(=O)NCCc2ccc(Cl)cc2)c(C)o1 (stereo unspecified),7.7%,2.1%,28.2µM*,18.2%,10.4%,1.2%
COc1ccc(N(C(=O)CCl)C(C(=O)NC2CCCCC2)c2cccnc2)cc1 (stereo unspecified),-0.2%,-2.7%,14.1µM*,-10.4%,7.7%,-10.7%
CC(=O)n1cc([C@H]2C=C(C(N)=O)O[C@@H](OCc3ccc(CO)cc3)C2)c2ccccc21,.,.,.,7.8%,.,-1.1%
O=C(CC1C(=O)OCC2CCCCN21)Nc1ccccc1C(F)(F)F (stereo unspecified),1.6%,1.5%,?,-11.2%,.,-17.2%
Cc1cc(C)c(S(=O)(=O)NCCSCc2ccco2)c(C)c1,.,-1.0%,12.6µM*,-2.2%,.,-5.0%
COC(CN(C(=O)CCl)C(C(=O)NC1CCCCC1)c1ccc(C)cc1)OC (stereo unspecified),1.6%,-2.5%,44.7µM*,-14.7%,1.0%,-2.2%
COc1cc(CNc2ccc3c(c2)CCC3)cc(OC)c1O,-0.6%,4.4%,0.316µM*,12.8%,8.5%,-3.6%
O=C(Nc1ccc(OCc2ccccc2)cc1)Nc1ccccc1C(=O)NCCCN1CCOCC1,14.1µM*,-2.1%,1.2%,-27.1%,0.3%,?
Cc1nnc(SCC2=C(C(=O)O)N3C(=O)C(NC(=O)Cc4ccccc4)C3SC2)s1 (stereo unspecified),.,-2.8%,12.6µM*,-3.2%,.,-10.6%
Cc1oc2c(c1C(=O)c1ccc(Cl)cc1)C(=O)C(=O)c1ccccc1-2,-0.8%,-19.9%,?,-14.8%,-26.7%,3.3%
COC(=O)COc1ccc(S(=O)(=O)NCc2ccco2)cc1,-1.1%,-1.3%,35.5µM*,1.1%,1.0%,6.2%
O=C(NC(=S)Nc1cc(Cl)ccc1N1CCOCC1)c1ccc(-c2cccc(Cl)c2)o1,-1.9%,2.3%,-16.8%,11.9%,7.5%,-6.6%
O=c1c2cccnc2n(Cc2ccccc2F)c(=O)n1Cc1ccccc1Cl,.,.,-4.5%,.,.,-2.0%
Cc1cc(C)c(NC(=O)C[C@H](CC(=O)O)c2cccc3ccccc23)c(C(=O)N2CCC3(CCCC3)CC2)c1,.,.,.,.,10µM*,3.7%
C=C1c2cccc(O)c2C(O)=C2C(=O)[C@@]3(O)C(O)=C(C(N)=O)C(=O)[C@@H](N(C)C)[C@@H]3[C@@H](O)[C@H]12,.,.,.,.,.,-14.6%[33.2 µM]
O=C(NCc1ccc(F)cc1)c1ccc(CS(=O)(=O)Cc2ccc(F)cc2)o1,-0.8%,4.4%,-18.2%,-3.1%,-4.4%,1.8%
SMILES,LmPK inhibitor,SARS PLP yeast,Sm TGR block,RE007 growth inh,NS1 inh,TbPYK inhibitor
O=C(Cc1cc(=O)[nH][nH]1)N/N=C/c1cccc(Cl)c1Cl,8.1%,9.4%,6.9%,-10.3%,10µM*,-4.2%
O=C1CC(N2CCN(Cc3ccc4c(c3)OCO4)CC2)C(=O)N1Cc1ccc(N2CCCC2=O)cc1 (stereo unspecified),-1.2%,-3.8%,-25.7%,-12.5%,-8.0%,-7.7%
COc1ccc(C(=O)CN2CCN(c3cc(C)nc4ccccc34)CC2)cc1,0.1%,-0.7%,20µM*,-10.4%,4.7%,0.2%
CCC(C(=O)N1CCN(c2ccccc2)CC1)n1c(C)c2cnn(-c3ccccc3)c(=O)c2c1C (stereo unspecified),.,.,-21.5%,.,.,-4.0%
N#Cc1c(-c2ccco2)cc(-c2cccnc2)nc1N,-0.6%,-11.4%,11.2µM*,34.3%,?,-7.0%
CC(C)(C)c1ccc(S(=O)(=O)c2cnc(SCC(=O)Nc3ccc4c(c3)OCCO4)[nH]c2=O)cc1,.,.,-4.9%,.,.,-5.3%
Cc1ccc(-c2onc3ccc(C4(C)OCCO4)cc23)cc1,-6.3%,?,-10.0%,-9.1%,1.2%,-11.6%
COc1ccc(NC(=O)CSc2nnc(-c3ccccc3Cl)n2Cc2ccco2)c(OC)c1,7.3%,16.6%,35.5µM*,18.2%,-21.6%,0.1%
Cc1ccc(-c2nc(CS(=O)(=O)CC(=O)NC3CCCCCC3)c(C)o2)cc1,2.0%,20.3%,25.1µM*,2.1%,-1.2%,-1.2%
O=C(Nc1ccc(C(=O)N2CCCC2)cc1)c1ccc2c(c1)OCO2,15.8µM*,-6.1%,-18.3%,?,-1.3%,0.6%
Cc1ccc(CN2CCNC(=O)C2CC(=O)N(C)C2CCCCC2)cc1 (stereo unspecified),-6.9%,-5.7%,44.7µM*,2.2%,14.8%,-2.1%
CC(C)n1c(=O)[nH][nH]c1=S,7.8%,0.9%,-28.0%,23.4%,2.4%,3.55µM*
Cc1cc(C(=O)N/N=C/c2ccc(N(C)C)o2)cs1,-16.5%,-4.1%,?,1.6%,?,?
c1ccc2nc(-c3nc4ccccc4o3)ccc2c1,3.16µM*,-23.2%,-6.3%,?,-5.3%,?
Cc1cc(Nc2ccc(O)cc2)ccc1N,.,1.5%,2µM*,.,.,.
CN(C)CC1CC/C(=C\c2ccc(O)cc2)C1=O (stereo unspecified),.,.,.,11.2µM*,.,?
Cc1ccc(CNC(=O)c2ccc3c(c2)NC(=O)C(CS(=O)(=O)Cc2ccc(F)cc2)N3)cc1 (stereo unspecified),.,.,29.6%,.,.,-4.9%
O=C(Nc1nnc(-c2ccco2)s1)C1CC1,-4.2%,10.5%,44.7µM*,0.5%,-8.3%,-11.1%
O=C(CCC(=O)c1cccs1)NNC(=O)c1ccc(Cl)cc1,.,2.3%,-34.3%,-11.2%,.,1.0%
Cc1ccc(NC(=O)CSc2nc3ccccc3nc2Cc2ccccc2)c(C)c1,.,.,1.3%,.,.,-1.6%
O=C1CC(Cc2ccccc2)C(=O)N1c1ncccn1 (stereo unspecified),5.1%,0.1%,50.1µM*,10.3%,-2.9%,-2.0%
